# Compounds without any hit were thinned out: in the full panel of roughly 79,000, 15% have a hit. Unmarked numbers belong to inactive results. Active and inactive are the calls of the source. No stated cut-off is given here; in the data, active means growth inhibition above about 70%; inactive means the rest.
# Columns and labels:
# [1] = NCI Yeast Anticancer Drug Screen. Data for the rad50 strain (AID 155);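 further: 0% = growth of vehicle-only cultures of the same strain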; settings: S. cerevisiae rad50 strain growth inhibition, active compounds read high
# In short: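 Readout: growth inhibition relative to vehicle-treated cultures. Compound exposure was carried out in a genetically defined yeast strain deficient in DNA damage repair.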
# [2] = NCI Yeast Anticancer Drug Screen. Data for the mec2-1 strain (AID 157); settings: S. cerevisiae mec2-1 strain, active compounds read high
# In short: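 Test agents were screened against the mec2-1 yeast strain, with defined DNA repair or cell cycle alteration. Growth was scored as inhibition against vehicle-only controls.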
# [3] = NCI Yeast Anticancer Drug Screen. Data for the sgs1 mgt1 strain (AID 161);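 further: 0% = growth of cultures given vehicle only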; settings: S. cerevisiae sgs1 mgt1 strain, active compounds read high
# In short: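 Read-out: growth inhibition vs vehicle controls. Cells: mutant yeast strain deficient in DNA damage repair.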
# [4] = NCI Yeast Anticancer Drug Screen. Data for the cln2 rad14 strain (AID 165);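 further: 0% = growth equal to vehicle treated cultures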; settings: S. cerevisiae cln2 rad14 strain, active compounds read high
# In short: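 Growth of compound-exposed yeast (cln2 rad14 genotype) measured and expressed as inhibition relative to vehicle.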
# [5] = NCI Yeast Anticancer Drug Screen. Data for the bub3 strain (AID 167); settings: S. cerevisiae bub3 mutant strain, active compounds read high
# In short: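 Readout: yeast growth inhibition, expressed relative to vehicle-only wells. The test organism is a mutant strain from a panel with lesions in DNA repair or checkpoint genes.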
# [6] = NCI Yeast Anticancer Drug Screen. Data for the mlh1 rad18 strain (AID 175); settings: S. cerevisiae mlh1 rad18 strain growth inhibition, active compounds read high
# In short: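 In this whole-cell yeast screen, a strain with altered DNA damage repair is challenged with compound, and its growth is measured against matched vehicle-treated controls.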
# [7] = at 5.0 µM (retest, dose inferred, filed as 0.5)
# [8] = at 50.0 µM (retest, dose inferred, filed as 5.0)
SMILES,"growth inhibition [1, 7]","growth inhibition [1, 8]",growth inhibition ([1]; at 50.0 µM),"growth inhibition [2, 7]","growth inhibition [2, 8]",growth inhibition ([2]; at 50.0 µM),"growth inhibition [3, 7]","growth inhibition [3, 8]",growth inhibition ([3]; at 50.0 µM),"growth inhibition [4, 7]","growth inhibition [4, 8]",growth inhibition ([4]; at 50.0 µM),"growth inhibition [5, 7]","growth inhibition [5, 8]",growth inhibition ([5]; at 50.0 µM),"growth inhibition [6, 7]","growth inhibition [6, 8]",growth inhibition ([6]; at 50.0 µM)
CC1=CC(c2c(O)cc(O)c(C(=O)CCc3ccccc3)c2O)C(C(C)C)CC1 (stereo not given),11%,88% (active),70.8% (active),10%,85% (active),83% (active),1%,91% (active),80% (active),3%,87% (active),79.2% (active),21%,96% (active),76% (active),8%,76% (active),82.2% (active)
CCC(C)N(C(=O)c1ccccc1)c1ccccc1 (stereo not given),-1%,-2%,2.8%,1%,-1%,6.15%,2%,-3%,-7.35%,0%,3%,39.8%,-3%,-1%,-4.45%,-3%,2%,-3.65%
c1csc(CNCc2cccs2)c1,-3%,-5%,-13.9%,-2%,1%,1.45%,-1%,-5%,-1.2%,-4%,-4%,-23.4%,-1%,-5%,1.3%,0%,-7%,37.3%
CC(=O)c1c(-c2ccco2)c(C#N)c(=S)n(C2OC(CO)C(O)C(O)C2O)c1-c1ccccc1 (stereo not given),-9%,12%,32.9%,-4%,17%,49.6%,0%,44%,58.5%,14%,28%,35.2%,8%,20%,50.8%,-25%,45%,62.6%
O=c1c(-c2ccccc2)c1-c1ccccc1,7%,92% (active),98.7% (active),4%,95% (active),99.3% (active),8%,90% (active),98.9% (active),-2%,96% (active),97.6% (active),5%,91% (active),99.2% (active),1%,96% (active),99% (active)
CCOC(=O)c1c(C)[nH]c(C(=O)C(N)C(=O)OCC)c1C (stereo not given),8%,-3%,98% (active),6%,-6%,99.5% (active),7%,-1%,98.8% (active),3%,-1%,99.5% (active),-3%,-5%,99.4% (active),4%,-6%,99% (active)
Cc1ccc(S(=O)(=O)OCC(/C=N/NC(N)=O)OCOC(C)/C=N/NC(N)=O)cc1 (stereo not given),-2%,-7%,14.8%,0%,-5%,99.2% (active),-4%,-8%,1.95%,1%,-8%,46.8%,1%,-2%,-1.4%,1%,-3%,19.1%
COc1cccc2c1OC(c1cccc3ccccc13)C([N+](=O)[O-])=C2 (stereo not given),49%,75% (active),62.3%,32%,67%,62.1%,39%,70% (active),61.4%,22%,62%,47%,47%,74% (active),54.8%,49%,81% (active),58.8%
CCOC(=O)C(C)(C)C,0%,29%,15.8%,3%,16%,-8.2%,2%,12%,14.4%,0%,11%,25.6%,2%,29%,73% (active),3%,16%,23.3%
N#Cc1c(Cl)cc(Cl)n2c1nc1ccccc12,46%,97% (active),91.2% (active),29%,99% (active),94% (active),56%,100% (active),93% (active),43%,99% (active),91.7% (active),56%,99% (active),91.3% (active),43%,97% (active),92.3% (active)
